The text below walks through data of PubChem BioAssay AID1220 (Sanford-Burnham Center for Chemical Genomics, 2008).

A word on the inhibition: it is the change of the read-out against control, counted positive when it falls.

The structures appear in SMILES notation. Screen size: about 190,000 compounds; about 1,300 (0.68%) were called active. Cut-off read from the data, not from the text of the source: active = inhibition above about 50%; inactive = the rest. The sample as a whole holds a higher share of actives than the screen did.

For the experiment, the target named is Mannose-6-phosphate isomerase (Homo sapiens) (UniProt P34949). Kind of experiment: MPI inhibition at elevated mannose 6-phosphate – biochemical, fluorescence intensity, high mannose 6-phosphate, primary screen (AID 1220). Particulars: recombinant PMI enzyme, coupled fluorescence intensity; at 20 µM; stronger effect = higher value.
Chain of Mannose-6-phosphate isomerase (Homo sapiens) (P34949 whole entry, looked up): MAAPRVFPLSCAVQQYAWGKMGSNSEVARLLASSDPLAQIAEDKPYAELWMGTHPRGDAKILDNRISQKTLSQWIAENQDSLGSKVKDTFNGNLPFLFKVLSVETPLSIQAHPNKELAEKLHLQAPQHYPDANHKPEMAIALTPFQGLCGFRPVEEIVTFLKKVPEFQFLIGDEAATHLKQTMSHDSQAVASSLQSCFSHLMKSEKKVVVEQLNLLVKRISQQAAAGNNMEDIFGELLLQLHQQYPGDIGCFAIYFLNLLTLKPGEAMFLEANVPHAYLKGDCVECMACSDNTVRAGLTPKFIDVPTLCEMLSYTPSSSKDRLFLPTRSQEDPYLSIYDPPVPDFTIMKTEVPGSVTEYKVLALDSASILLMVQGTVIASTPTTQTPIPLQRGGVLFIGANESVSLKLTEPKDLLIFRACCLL
In the case of `Cc1cc2c(C(C)C)c(O)c(O)c(C=O)c2c(O)c1-c1c(C)cc2c(C(C)C)c(O)c(O)c(C=O)c2c1O`, the inhibition is 51.4% (active). The result for `CCCCCCC(=O)c1c(O)n(-c2ccccc2OC)c(=O)[nH]c1=O` reads -8.9% (inactive); that for `O=C1C(=O)c2ccccc2-c2ccccc21`, 1.8% (inactive).

For `CC(O)CNc1ccc([N+](=O)[O-])c2cccnc12` (stereo not given), the inhibition is 52.2% (active). The result for `CCCCn1c(NS(=O)(=O)c2ccccc2)c(C(=O)OCC)c2nc3ccccc3nc21` reads 42.5% (inactive); that for `CCOC(=O)c1c(N)n(CCCOC(=O)c2ccco2)c2nc3ccccc3nc12`, 0.2% (inactive). The result for `OC1(c2cccnc2)CC2CCC(C1)N2Cc1nnnn1Cc1ccccc1` (stereo not given) reads -8.1% (inactive); that for `CN1CCN(S(=O)(=O)c2cnc(Cl)c(Br)c2)CC1`, 10.5% (inactive); that for `CCn1nc(-c2ccccc2)nc2c(=O)n(C)c(=O)nc1-2`, 7.6% (inactive).

With `CCOC(=O)c1c(-n2c(C)cc(/C=C3\C(=O)NC(=O)N(C)C3=O)c2C)sc2c1CCCC2`, the inhibition was 12.7% (inactive). For `O=C(N=Nc1c(O)[nH]c(=O)[nH]c1=O)C1COc2cc3ccccc3cc2O1` (stereo not given) the value was 51.7% (active); for `CCC(C)NC(=O)c1c(N)n(CC2CCCO2)c2nc3ccccc3nc12` (stereo not given), 64.3% (active); for `CCN(CC)CC(O)c1ccc(C2CCCC2)cc1` (stereo not given), -5.5% (inactive). For `CCOP(=O)(OCC)C(c1ccccc1)N(C)C=O` (stereo not given) the value was 1.8% (inactive).

As to `O=[N+]([O-])c1ccc(NCCO)c2ncccc12`, the inhibition was 35.9% (inactive). Take `O=C1C=Cc2ccccc2C1=O`: the inhibition was 75.2% (active). The result for `O=[N+]([O-])c1ccc(N2CCOCC2)c2cccnc12` reads 36.9% (inactive); that for `CCn1nc(/C=C/c2ccccc2)nc2c(=O)n(C)c(=O)nc1-2`, 46.6% (inactive); that for `O=c1[nH]c(=S)n(Cc2ccc(F)cc2)c(O)c1C=NCC1CCCO1` (stereo not given), 6.1% (inactive). The result for `Cc1cc(=O)n(-c2ccccc2)n1-c1ccccc1` reads -4.7% (inactive). With `COc1ccc(N=Cc2c(O)n(Cc3cccs3)c(=O)[nH]c2=O)cc1`, the inhibition is 0.9% (inactive). For `CCCCCCn1c(N)c(C(=O)NCCN2CCOCC2)c2nc3ccccc3nc21` the value was 23.2% (inactive); for `O=[N+]([O-])c1ccc(NCCCN2CCOCC2)c2ncccc12`, 57.5% (active). For `CCn1nc(-c2cccs2)nc2c(=O)n(C)c(=O)nc1-2` the value was 8.9% (inactive); for `O=c1[nH]c(O)c(N=Nc2ccc3c(c2)OCCO3)c(=O)[nH]1`, 2.6% (inactive); for `O=C1C(=O)c2cccc3cccc1c23`, 44.3% (inactive). Regarding `CCOC(=O)c1c(NS(=O)(=O)c2ccccc2)n(CCCOC)c2nc3ccccc3nc12`, the inhibition was 44.9% (inactive). The result for `CCC(CO)Nc1ccc([N+](=O)[O-])c2cccnc12` (stereo not given) reads 38.6% (inactive); that for `NCCNc1ccc([N+](=O)[O-])c2cccnc12`, 51.1% (active). Consider `CC(C)OCCCNC(=O)c1c(N)n(CC2CCCO2)c2nc3ccccc3nc12` (stereo not given), for which the inhibition is 22.1% (inactive). For `COc1ccc(N2C(=O)NC(=O)/C(=C/c3ccc4c(c3)Cc3ccccc3-4)C2=O)cc1` the value was -32.8% (inactive); for `CN(C)C(=O)Oc1ccc(-c2nnco2)cc1`, 2.3% (inactive); for `Cc1nonc1OCCNc1ccc([N+](=O)[O-])c2cccnc12`, 33.9% (inactive). The result for `COc1ccccc1NC1(C#N)CCCCC1` reads 38.8% (inactive); that for `COc1cccc(C(=O)C2CCCN(Cc3ccon3)C2)c1` (stereo not given), 8.8% (inactive).

Turning to `CC(NC(=O)Oc1ccccc1)C(c1cccs1)N1CCOCC1` (stereo not given), the inhibition was 3% (inactive).

Take `CCN(CC)P(=S)(c1c(C)nc2ccccn12)c1c(C)nc2ccccn12`: the inhibition is -6.3% (inactive). For `O=C(c1ccccc1)c1ccc(N=Nc2c(O)[nH]c(=O)[nH]c2=O)cc1`, the inhibition was -8.7% (inactive). Regarding `O=C1/C(=C/c2cc([N+](=O)[O-])ccc2Cl)N2CCC1CC2`, the inhibition is -0.3% (inactive).

With `C=CCn1c(O)c(C(CC)=Nc2ccccc2NC(C)=O)c(=O)[nH]c1=O`, the inhibition is 0.5% (inactive). As to `O=[N+]([O-])c1ccc(N2CCCC2)c2ccncc12`, the inhibition is 47.4% (inactive).

On to `Cc1ccccc1NC1(C#N)CCCCC1`, for which the inhibition is -0.6% (inactive). The result for `O=C1/C(=C/c2cc3c(cc2Cl)OCO3)N2CCC1CC2` reads 51% (active). For `O=C(Nc1ccc2c(c1)OCO2)c1cn(Cc2ccc(F)cc2)nn1`, the inhibition was 12.6% (inactive). The result for `O=C1CN=C(c2ccc(F)cc2)c2oc3ccccc3c2N1` reads -7.1% (inactive); that for `Cc1sc2ncn(CC(=O)NCCCC(=O)N3CCC4(CC3)OCCO4)c(=O)c2c1C`, -1.4% (inactive); that for `O=C1/C(=C\c2cc3c(cc2Br)OCO3)N2CCC1CC2`, 19.8% (inactive). For `CC(C)CCNC(=O)c1c(N)n(CC2CCCO2)c2nc3ccccc3nc12` (stereo not given) the value was 23.9% (inactive). The result for `CCOC(=O)c1c(C)n(Cc2ccccc2)c2ccc(O)cc12` reads 40.8% (inactive); that for `Nc1c(C(=O)NC2CCCC2)c2nc3ccccc3nc2n1CC1CCCO1` (stereo not given), 62.2% (active); that for `O=C(c1ccc2c(c1)OCO2)C1CCCN(CC2CCCCC2)C1` (stereo not given), 12.9% (inactive). Take `CCOC(=O)C(NC(C)=O)C(OC(C)=O)c1cccc(N(CCCl)CCCl)c1` (stereo not given): the inhibition was -101% (inactive). The result for `C[N+](C)(C)c1ccccc1` reads 10.3% (inactive); that for `Cn1ncnc2c(=O)n(C)c(=O)nc1-2`, 61.6% (active). As to `COc1cccc(NC(=O)CN2CC(c3ccccc3)CC2=O)c1` (stereo not given), the inhibition is -4.8% (inactive).

Turning to `CN1CCN(c2ccc(F)cc2N)CC1`, the inhibition is -0.9% (inactive). For `COc1ccc(P2(=O)Nc3ccccc3N2)cc1` the value was 52.2% (active). The result for `CCCCCn1c(N)c(C(=O)NCCN2CCOCC2)c2nc3ccccc3nc21` reads 51.4% (active). On to `O=[N+]([O-])c1ccc(NCc2ccccc2)c2nonc12`, for which the inhibition was 43.9% (inactive).

In the case of `CCC[N+]12CCC(CC1)C(=C(c1ccccc1)c1ccccc1)C2`, the inhibition was 5.9% (inactive).

Take `CCCCn1c(N)c(C(=O)NCCN2CCOCC2)c2nc3ccccc3nc21`: the inhibition is 48.6% (inactive). For `CCN(CC)c1ccc([N+](=O)[O-])c2cccnc12` the value was 67.2% (active). The result for `CC(NCc1ccccc1Cl)C(O)c1ccccc1` (stereo not given) reads -3.1% (inactive); that for `O=C1NC(=O)C2(Cc3ccccc3N3CCCC32)C(=O)N1` (stereo not given), -47.2% (inactive); that for `CN1C(=O)C(=Cc2ccccc2OCc2ccccc2Cl)C(=O)N(C)C1=O`, -9.8% (inactive). The result for `CC(C)(C)NC(=O)NC(=O)CN1CC=C(c2ccccc2)CC1` reads 7.7% (inactive); that for `O=[N+]([O-])c1ccc(N2CCOCC2)c2ccncc12`, 55.8% (active).

For `COc1ccc(C(=O)C2CCCN(C3CSCCSC3)C2)cc1OC` (stereo not given), the inhibition was 8.3% (inactive).

`O=c1[nH]c(O)c(N=Nc2ccc([N+](=O)[O-])cc2)c(=O)[nH]1`: the inhibition is -7.5% (inactive). The result for `COc1ccc(OP(=O)(Nc2ccccc2)Nc2ccccc2)cc1` reads -14.6% (inactive); that for `COc1cccc(C2CC3C(=O)C=CC2N3Cc2ccccc2)c1` (stereo not given), 61.2% (active); that for `CCN(CCNc1ccc([N+](=O)[O-])c2cccnc12)S(=O)(=O)c1ccccc1`, 8.2% (inactive).

Turning to `COc1ccc(NC2(C#N)CCCCC2)cc1`, the inhibition is 52.7% (active). The result for `O=C(N=Nc1c(O)[nH]c(=O)[nH]c1=O)C1COc2ccccc2O1` (stereo not given) reads 56.6% (active). The result for `COc1ccc(-c2nc3ccccc3c(=O)n2-c2cccnc2)cc1` reads -2.9% (inactive). For `CCN(CC)CCCN=C(C)c1c(O)n(C2CCCCC2)c(=O)[nH]c1=O` the value was -9.1% (inactive); for `O=C(NCCCN1CCOCC1)C(Cl)(Cl)Cl`, -7.8% (inactive); for `COc1ccc(-c2cc(=NCCC(=O)O)c3cc(C)ccc3o2)cc1`, 3.9% (inactive). Regarding `COc1ccc(NP(=O)(Nc2ccc(OC)cc2)Oc2ccccc2)cc1`, the inhibition is -1.9% (inactive). The result for `CCN(CCNc1ccc([N+](=O)[O-])c2cccnc12)S(=O)(=O)c1ccc(Cl)cc1` reads 36.7% (inactive).

`CC(C)CCOC(=O)c1c(N)n(CC2CCCO2)c2nc3ccccc3nc12` (stereo not given): the inhibition was 5.9% (inactive). The result for `CCOP(=O)(OCC)C(O)c1ccc(OC)c(OC)c1` (stereo not given) reads 2.3% (inactive); that for `CCCNC(=O)c1c(N)n(CC2CCCO2)c2nc3ccccc3nc12` (stereo not given), 56.1% (active).

Take `O=C1/C(=C\c2cc3c(cc2Cl)OCO3)N2CCC1CC2`: the inhibition was 57.2% (active). `CCCCn1c(N)c(C(=O)OCC2CCCO2)c2nc3ccccc3nc21` (stereo not given): the inhibition was 12% (inactive). On to `O=C1/C(=C\c2ccc3c(c2)OCO3)N2CCC1CC2`, for which the inhibition was 5.7% (inactive). For `NC(=O)c1ccc(N=Nc2c(O)[nH]c(=O)[nH]c2=O)cc1` the value was 2.6% (inactive).

Take `CCCCn1c(NC(=O)c2ccc(Br)o2)c(C(=O)OCC)c2nc3ccccc3nc21`: the inhibition is 56.4% (active). For `O=C(CN1CCOCC1)NCC(=O)Nc1ccc(Br)cc1C(=O)c1ccccc1` the value was -0.3% (inactive); for `CCC(=O)N1c2ccc(S(=O)(=O)CCC(=O)N3CCC4(CC3)OCCO4)cc2CC1C` (stereo not given), -5.2% (inactive); for `COc1cccc(CN2CCCCC2c2cccnc2)c1` (stereo not given), -2.6% (inactive). In the case of `O=C1/C(=C/c2ccc3c(c2)OCO3)N2CCC1CC2`, the inhibition was -2.8% (inactive). Regarding `CCCCn1c(NS(=O)(=O)c2ccc(C)cc2)c(C(=O)OCC)c2nc3ccccc3nc21`, the inhibition is 52.3% (active). As to `CC(C)OC(=O)c1c(N)n(CC2CCCO2)c2nc3ccccc3nc12` (stereo not given), the inhibition is 16.9% (inactive). The result for `Cc1ccc(-c2nn(Cc3ccccc3)cc2C=O)cc1` reads 3.6% (inactive); that for `Nc1c(C(=O)OC2CCCCC2)c2nc3ccccc3nc2n1CC1CCCO1` (stereo not given), 24.9% (inactive); that for `Cc1nonc1OCCNCCNc1ccc([N+](=O)[O-])c2cccnc12`, 39% (inactive). With `Cc1cc(C=O)c(C)n1CC1CCCO1` (stereo not given), the inhibition was -8.4% (inactive).

In the case of `OCC12COC3c4ccccc4C(OC1)N32` (stereo not given), the inhibition was 5.1% (inactive). The result for `COCCNC(=O)c1c(NC(=O)c2ccc(Br)o2)n(Cc2ccccc2)c2nc3ccccc3nc12` reads 46.5% (inactive).
